Screening results deposited in PubChem BioAssay by National Center for Advancing Translational Sciences (NCATS).
An excerpt weighted towards active compounds, which were near 2% of everything screened.
Six1-Eya2 inh: blocks human Six1 binding to Eya2. 0.56% of 360,000 active. activity change, % (no concentration beside the values). AlphaScreen GST-Six1/His-Eya2 binding, biochemical; stronger effect = lower value. AID 651725
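Six1/Eya2 binding was read as AlphaScreen signal after compounds were pinned into GST-Six1 plus His-tagged Eya2 (5X stock 250/500 nM) in pH 8.0 Tris/NaCl/TCEP buffer, beads added, then incubated 1 h, 37 C, dark.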
KCNH2 3.1 block: KCNH2 3.1 (human) potassium channel inhibition. activity change, % (tested at about 1.8 µM). 0.95% of 340,000 active. U2OS KCNH2 3.1, thallium flux FluxOr; stronger effect = lower value;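 active = maximum activity change below -70%; inconclusive = maximum activity change from -70% to -50%; inactive = maximum activity change above -50%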;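 note: thallium influx rate constant from kinetic fluorescence after stimulation buffer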
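Thallium flux read-out: FluxOr dye with Red40 quencher in HBSS/HEPES, 45 min at RT. Rate constants from kinetic reads were normalized to positive and negative DMSO controls. Cells: U2OS virally expressing the 3.1 isoform.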
KDM4E inh: inhibitors of human JMJD2E histone demethylase; JMJD2E catalytic domain, FDH-coupled NADH fluorescence (FDH is formaldehyde dehydrogenase); Potency, µM (highest dose often 57.1 µM), for inactives: at the top dose activity change, negative = inhibition, usual class: inhibitors; 1.6% of 230,000 active; AID 2147; active = well fitted inhibition curve with a large enough effect, not every such curve was filed as active; inconclusive = small, poorly fitted or top-dose-only effect, or another doubt; inactive = no such curve, though single readings can be large or run the other way;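 note: potency is the fitted concentration of half-maximal effect; 0% = wells with enzyme and -100% = buffer wells without enzyme; nearly all actives have a fitted effect of over 50% in size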
Target sequence (B2RXH2 1-337 limits assumed): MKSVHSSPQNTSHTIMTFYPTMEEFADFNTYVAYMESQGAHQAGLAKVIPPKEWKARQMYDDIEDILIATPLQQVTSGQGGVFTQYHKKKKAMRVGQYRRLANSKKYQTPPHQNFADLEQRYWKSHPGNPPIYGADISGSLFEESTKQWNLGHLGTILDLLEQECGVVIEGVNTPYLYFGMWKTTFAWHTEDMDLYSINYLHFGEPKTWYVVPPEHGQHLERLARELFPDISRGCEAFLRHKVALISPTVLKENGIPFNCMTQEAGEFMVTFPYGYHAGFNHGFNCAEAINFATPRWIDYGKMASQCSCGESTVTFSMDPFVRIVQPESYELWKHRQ
KCNH2 WT inh: KCNH2 (human, wildtype) channel inhibition; U2OS, BacMam KCNH2, thallium flux FluxOr; stronger effect = lower value; Q12809; 0.37% of 340,000 active; activity change, % at 1.84 µM;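 active = maximum activity change below -70%; inconclusive = maximum activity change between -70% and -50%; inactive = maximum activity change above -50%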
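U2OS cells transduced with wild-type KCNH2 virus are loaded with FluxOr dye for 45 min, and thallium flux is measured in kinetic reads before and after stimulation buffer. Rate constants are normalized to DMSO controls.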
CtBP-E1A blk: blocks the CtBP interaction with E1A | AlphaScreen GST-E1A/His-CtBP binding, 1536-well; stronger effect = lower value | AID 651724 | activity change, % (test concentration not listed) | 0.49% of 340,000 active
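In 5 uL wells, 23 nL compound meets equimolar GST-E1A and His-CtBP (5X stock 125 nM each) for 2 h, 37 °C. Beads (5X, 50 ug/mL) then 1 h, 37 °C, dark.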
Numbers without * were called inactive; ? = inconclusive; nt = no result given; ! = not confirmed by another sample. Cut-off read from the data, not from the text of the source, unless noted: active = activity change below about -65%; inconclusive = mostly about -30% to -63%; inactive = weaker than that. Unless noted, % is set by controls: 0 for no effect and ±100 for the full control effect.

SMILES | Six1-Eya2 inh | KCNH2 3.1 block | KDM4E inh | KCNH2 WT inh | CtBP-E1A blk
COC(=O)c1sc(=S)sc1C(=O)OC | -89* | -4 | 0% | -5 | 13
O=C(Nc1ccnn1C1CCN(CCCc2ccccc2)CC1)c1ccccc1Cl | 5 | -112* | nt | -120* | -2
CC(=O)N(C)c1ccc(NC(=O)Nc2ccc(Cl)cc2)cc1 | 4 | -29 | nt | 1 | 10
CC1=NCCN1S(=O)(=O)c1ccccc1[N+](=O)[O-] | -93* | 7 | 4% | 2 | nt
CN1C(=O)/C(=C\c2ccc(N(C)C)cc2)OC1=S | 2 | -23 | nt | -101* | 8
CCc1cccc(C)c1NC(=O)C(c1ccc(O)cc1)N1CCC1=O (stereo not given) | -1 | 4 | 15% | -7 | 2
CCOn1c(=O)c[n+]([O-])c2ccccc21 | 7 | -27 | ? | 1 | -2
O=C(CNC(=O)c1ccc(Br)cc1)N/N=C/c1cccnc1 | -8 | -2 | nt | -18 | nt
O=C(c1cc2cc(F)ccc2[nH]1)N(Cc1cccnc1)CC1CCCN(C2CCCCC2)C1 (stereo not given) | -5 | -109* | nt | -25 | -4
COc1ccccc1CN(C)c1ccc(S(=O)(=O)N2CCN(C)CC2)cn1 | -11 | 11 | nt | 17 | nt
Cc1ccc(/C=C/S(=O)(=O)NCC(=O)OCC(=O)Nc2ccc(C(=O)N(C)C)cc2)cc1 | -9 | -5 | nt | -3 | -91*
CCOc1ccc(CN2CCN(C3CCSCC3)CC2CCO)cc1 (stereo not given) | 0 | -84* | 4% | -12 | -4
CCn1c(O)c(/C=C2\C=Nc3ccccc32)sc1=Nc1ccccc1 | -6 | -13 | 6% | 1 | -10
COCc1[nH]c(=S)c(C#N)cc1C(=O)OC | -4 | 3 | 25µM* | 0 | -17
Cc1ccccc1CN1CCCNC1=O | 3 | 7 | -19% | 35 | 3
COc1ccc(C(=O)NCC(=O)OCc2cccc(Br)c2)cc1 | 5 | 6 | 5% | 4 | 8
Cc1ccc(/C=C/S(=O)(=O)NCC(=O)OCC(=O)Nc2ccc(C(N)=O)cc2)cc1 | -4 | 8 | nt | 0 | -6
CCNC(=S)N=Nc1c(O)[nH]c2ccc([N+](=O)[O-])cc12 | -84* | 14 | 9% | 6 | -87*
OC(COC(c1ccc(Cl)cc1)c1ccc(Cl)cc1)CN1CCc2ccccc2C1 (stereo not given) | 2 | nt | -15% | -71* | 1
O=C1C(=Cc2cn(-c3ccccc3)nc2-c2ccc(OCc3ccc(Cl)cc3)cc2)SC(=S)N1CCS(=O)(=O)O | -67* | nt | nt | nt | ?
Cc1ccc2nc(-c3ccc(S(=O)(=O)N4CCCCC4)cc3)cn2c1 | 3 | -32 | ? | -1 | 3
COc1ccc(CN2C3CCCC2CC(NC(=O)Nc2ccccc2)C3)cc1 (stereo not given) | -2 | -40 | 0% | -36 | 1
COC(=O)CCC(=O)OC1(C)C(=O)C=C2C=C(C3CC3)N(C(CO)CO)C=C2C1=O (stereo not given) | 13 | 6 | ? | -3 | -24
COc1ccccc1/C=C/CN1CCC(Oc2cc(C(=O)NC3CC3)ccc2OC)CC1 | 4 | -101* | nt | -120* | nt
Cc1nnc2sc(SCC(=O)Nc3ccc(Cl)cc3)nn2c1=O | ? | -9 | 0% | -7 | -88*
SMILES | Six1-Eya2 inh | KCNH2 3.1 block | KDM4E inh | KCNH2 WT inh | CtBP-E1A blk
COc1ccc(C)cc1NC(=O)CN1CCN(c2ccccc2F)CC1 | 6 | 0 | 1% | -3 | -13
Cc1c(O)ccc(/C=N/Nc2nc(-c3cccnc3)nc3ccccc23)c1O | -68* | 11 | ? | -1 | nt
COc1ccc(/C=C\C(=O)NCC(=O)N/N=C/c2ccc(O)cc2O)cc1 | -88* | -5 | 7.1µM* | 2 | -17
CCCCCn1c(=N)n(CC(O)COc2ccccc2OC)c2ccccc21 (stereo not given) | 0 | -107*! | -6% | -85* | ?
O=C(Nc1ccc(F)cc1)c1nc[nH]c1C(=O)Nc1ccccc1[N+](=O)[O-] | -1 | 0 | 7% | 4 | 4
Cc1ccc(S(=O)(=O)NCc2ccc(N3CCN(C(=O)OC(C)(C)C)CC3)cc2)cc1 | 0 | 5 | nt | -5 | -4
COc1ccc(S(=O)(=O)N2CCC(n3cnc4cc(C(F)(F)F)ccc43)CC2)cc1 | 0 | -86* | -5% | -87* | -5
Oc1cccc(C=Nc2cccc3ccccc23)c1O | ? | 16 | nt | -18 | -12
c1ccc(-c2nc3ccccn3c2NC2CCCC2)nc1 | ? | -7 | 7% | -15 | -67*
Cc1cc(C)n(-c2ccc(C(=O)OCC(=O)Nc3cc(Cl)ccc3[N+](=O)[O-])cc2)n1 | -5 | -11 | 1% | 1 | -3
Nc1nc(COC(=O)CCC(=O)c2ccccc2)nc(Nc2ccccc2)n1 | -6 | 1 | nt | 0 | 1
Clc1cccc(OCCN2CCOCC2)c1 | 9 | 2 | ? | 3 | -1
Nn1c(SCc2cccc(C(F)(F)F)c2)nnc1-c1ccco1 | -1 | -7 | -9% | 7 | 0
CCOC(=O)[C@@H]1[C@H]2COc3cc(OC)ccc3[C@H]2N2C(=O)N(c3cccc(C)c3)C(=O)[C@]12C | 3 | 2 | nt | -18 | 4
O=C(CNC(=O)C(c1ccccc1)c1ccccc1)N/N=C/c1ccc(O)cc1O | ? | -2 | 20µM* | 4 | -18
CCCn1cnc2cc(NCc3ccc(Br)cc3)ccc21 | -5 | -83* | nt | 14 | -18
Cc1cc(NC(=O)CN(C)CC(=O)Nc2ccc(Cl)cc2)no1 | -4 | -120* | nt | 11 | nt
COc1ccccc1NC(=O)CSCc1ccc([N+](=O)[O-])cc1 | -17 | -199* | 4% | -149* | -17
COc1cc(N=c2ssnc2Cl)cc(OC)c1 | -4 | 11 | 20µM* | 1 | -1
O=c1cc(CN2CCN(Cc3ccccc3)CC2)c2cc(Cl)ccc2o1 | -2 | ? | -1% | 54 | 2
CCN(CC)c1ccc(C(=O)OCC(=O)Nc2cc(C)on2)cc1 | -1 | -17 | nt | 15 | nt
O=S(=O)(Cc1ccc(Cl)cc1)NCc1cccnc1 | 10 | -78* | 0% | -9 | 9
O=c1nccc(N/N=C/c2ccccc2O)[nH]1 | -75* | 7 | nt | 0 | -92*
CN(C)CCCN(C(=O)c1ccco1)c1nc(-c2ccc(Cl)cc2)cs1 | -2 | -80* | nt | 1 | nt
O=Cc1ccc2ccc3cccnc3c2n1 | -69* | 3 | nt | -6 | -93*
Cc1ccccc1NC(=O)NCc1cccnc1 | 10 | -1 | nt | -7 | 3
O=C(O)COc1cccc2nsnc12 | 7 | -5 | 20µM* | -3 | -5
Cc1oc(-c2ccccc2Cl)nc1CN1CCCCC1c1cccnc1 (stereo not given) | -15 | -15 | 22µM* | 8 | 0
